Screens (PubChem)
NCOA3 inh: inhibitors of human steroid receptor coactivator 3 (SRC3); Q9Y6Q9; HEK293 GAL4-SRC3 luciferase reporter, luminescence; inhibition, % at 3.6 µM; actives 0.17% (n = 360,000); AID 588352;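 active = inhibition above a per-campaign cutoff, the mean of all compounds plus 3 SD, cut at about 60% in these data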;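 also: 0% = DMSO-treated cells and 100% = gossypol-treated cells at 36 µM; higher means less SRC3-driven luciferase light from the GAL4 reporter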
Target sequence (Q9Y6Q9 whole entry, looked up, the tested form may be a part): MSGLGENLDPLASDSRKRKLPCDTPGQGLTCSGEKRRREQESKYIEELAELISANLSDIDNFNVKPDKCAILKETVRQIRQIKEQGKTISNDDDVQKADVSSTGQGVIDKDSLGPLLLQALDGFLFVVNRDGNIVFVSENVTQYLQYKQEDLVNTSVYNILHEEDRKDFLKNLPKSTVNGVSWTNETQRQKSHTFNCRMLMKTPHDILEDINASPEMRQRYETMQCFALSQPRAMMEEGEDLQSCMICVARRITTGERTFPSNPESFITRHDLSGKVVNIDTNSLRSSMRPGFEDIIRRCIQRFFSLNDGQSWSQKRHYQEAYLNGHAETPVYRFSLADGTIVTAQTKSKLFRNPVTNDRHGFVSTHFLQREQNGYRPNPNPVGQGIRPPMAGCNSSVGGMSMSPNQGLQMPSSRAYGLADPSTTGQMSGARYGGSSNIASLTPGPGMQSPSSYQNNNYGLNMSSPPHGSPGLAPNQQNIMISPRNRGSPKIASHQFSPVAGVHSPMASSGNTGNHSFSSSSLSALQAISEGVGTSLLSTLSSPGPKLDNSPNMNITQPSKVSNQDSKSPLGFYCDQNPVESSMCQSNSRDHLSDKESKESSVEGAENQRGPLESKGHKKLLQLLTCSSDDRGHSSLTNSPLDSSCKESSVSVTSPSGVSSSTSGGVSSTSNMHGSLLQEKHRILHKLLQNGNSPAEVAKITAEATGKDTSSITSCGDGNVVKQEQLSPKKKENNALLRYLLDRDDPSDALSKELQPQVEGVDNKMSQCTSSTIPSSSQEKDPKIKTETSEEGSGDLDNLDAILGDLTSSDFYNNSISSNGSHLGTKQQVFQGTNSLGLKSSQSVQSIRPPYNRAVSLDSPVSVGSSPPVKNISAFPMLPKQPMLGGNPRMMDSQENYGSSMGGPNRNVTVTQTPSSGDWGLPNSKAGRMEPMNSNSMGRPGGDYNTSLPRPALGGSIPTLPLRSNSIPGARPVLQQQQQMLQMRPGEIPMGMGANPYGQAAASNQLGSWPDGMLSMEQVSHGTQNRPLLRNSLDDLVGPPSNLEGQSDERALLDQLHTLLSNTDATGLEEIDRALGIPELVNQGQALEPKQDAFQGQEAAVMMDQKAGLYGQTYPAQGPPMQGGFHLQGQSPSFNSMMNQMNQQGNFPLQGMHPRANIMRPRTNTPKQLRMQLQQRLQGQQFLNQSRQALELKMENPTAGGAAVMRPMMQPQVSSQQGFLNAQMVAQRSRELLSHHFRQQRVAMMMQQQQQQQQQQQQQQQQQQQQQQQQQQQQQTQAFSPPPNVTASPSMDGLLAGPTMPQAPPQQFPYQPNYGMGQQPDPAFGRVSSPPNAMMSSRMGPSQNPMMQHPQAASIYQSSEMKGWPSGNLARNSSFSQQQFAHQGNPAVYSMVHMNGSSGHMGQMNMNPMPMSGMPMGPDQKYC
SRC2 inh: human SRC2 (NCOA2) inhibition. inhibition, % at 9 µM. HEK293 GAL4-SRC2 luciferase reporter, luminescence. AID 651957. Q15596. actives 0.17% (n = 370,000);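 active = inhibition above the mean inhibition of all tested compounds plus 3 SD, set per campaign, cut at about 52% in these data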;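 also: 0% = DMSO treated cells and 100% = cells given Gossypol at 36 µM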
NCOA1 inh: human NCOA1 inhibition; Q15788; AID 588354; inhibition, % at 3.6 µM; actives 0.12% (n = 360,000); HEK293 GAL4-SRC1 luciferase reporter, luminescence;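 active = inhibition above the campaign mean plus 3 SD, with each screening campaign given its own cutoff, cut at about 60% in these data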;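 also: 0% = DMSO treated cells and 100% = gossypol at 36 µM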
Gli-Sufu antag: blocks Gli-Sufu signaling in a luciferase reporter; Sufu-KO-LIGHT fibroblasts, Gli luciferase reporter luminescence; AID 588413; actives 0.74% (n = 340,000); inhibition, % at 5 µM;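 active = inhibition above about 55%, limit read from the data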;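 also: 0% = DMSO-treated cells and 100% = wells with medium but no cells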
COUP-TFII inh: inhibitors of human COUP-TFII (NR2F2) | inhibition, % at 8.6 µM | P24468 | HEK293T NGFI-A luciferase reporter, luminescence | AID 686940 | actives 0.7% (n = 370,000);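 active = inhibition above a per-plate cutoff, mean inhibition of test wells between control levels plus 3 SD, cut at about 38% in these data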;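 also: cells cotransfected with COUP-TFII expression vector driving the NGFI-A reporter; 0% = median of COUP-TF2 test wells and 100% = reporter-only cells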
NR5A2 inv ag: NR5A2 inverse agonism in reporter assay | O00482 | HEK293T StAR-luciferase reporter, LRH-1 transfected, 24 h | actives 0.13% (n = 360,000) | inhibition, % at 3.6 µM;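 active = inhibition above the mean inhibition of all tested compounds plus 3 SD, cut at about 73% in these data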;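 also: 0% = DMSO wells and 100% = reporter-only cells lacking LRH-1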
VP16 Luc counter: VP16 inhibition counter-screen for COUP-TFII | shares compounds with COUP-TFII inh | HEK293 Gal4-VP16 luciferase reporter, luminescence | inhibition, % at 8.5 µM | actives 25% (n = 2,500) | AID 687007; in the data active = inhibition above about 13%
NR2F2 inh conf: COUP-TFII (NR2F2) inhibition, confirmation assay; shares compounds with COUP-TFII inh; HEK293 NGFI-A luciferase reporter, luminescence; inhibition, % at 8.5 µM; actives 45% (n = 2,500);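 active = mean inhibition over three repeats above a set limit taken from the earlier primary screen, cut at about 38% in these data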;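 also: 100% = cells given the luciferase reporter alone without the COUP-TF2 vector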
* = called active by the depositor; / = no result shown. Hits are enriched below; roughly 1.2% of the tested compounds scored in any of these assays.

SMILES	NCOA3 inh	SRC2 inh	NCOA1 inh	Gli-Sufu antag	COUP-TFII inh	NR5A2 inv ag	VP16 Luc counter	NR2F2 inh conf
CN(CCOC(=O)CCCc1ccccc1)C1CN(Cc2cn(Cc3ccccc3F)nn2)S(=O)(=O)C1 (stereo not drawn)	/	14	/	/	-35	/	/	/
Cc1cc(/C=C2/C(=O)NN(c3ccccc3)C2=O)c(C)n1-c1cccc(O)c1	26	-23	22	6	41*	-27	-62	39*
O=C(N[C@H](C(=O)N1CCC[C@H]1C(=O)NCCc1ccccc1Cl)C1CCCCC1)C1CC1	/	8	/	/	-17	/	/	/
O=S1(=O)c2ccc(Br)cc2OC[C@H](Cc2ccccc2)N1Cc1cn(Cc2ccc(C(F)(F)F)cc2)nn1	/	-2	/	/	-4	/	/	/
CCN(CC)S(=O)(=O)c1ccc(C)c(NC(=S)N2CCN(c3ccccn3)CC2)c1	5	12	1	7	0	12	/	/
COC(=O)[C@]12C[C@H](CC(=O)NCc3cccs3)C(=O)N(CCC3=CCCCC3)C1=C[C@H](C1CCCC1)O[C@@H]2C	/	5	/	/	-7	/	/	/
COC(=O)C1=C(C)N(Cc2ccccc2C(F)(F)F)C(=NCc2ccc(OC)cc2)NC1CCc1ccccc1 (stereo not drawn)	/	-35	/	/	-16	/	/	/
O=C(Nc1cccnc1)c1ccc(CN2CCc3ccccc3C2)cc1	-20	25	2	1	42*	8	-14	10
CCOC(=O)C1CCCCN1C(=O)CCc1c(C)nc2cc(-c3ccccc3)nn2c1C (stereo not drawn)	21	70*	-2	25	52*	0	-13	20
CN1C(=O)C2(C(C#N)=C(N)N(c3cc(Cl)cc(Cl)c3)C3=C2C(=O)CC(C)(C)C3)c2ccccc21 (stereo not drawn)	38	24	22	-4	44*	14	-17	30
CC1CCc2nc(NC(=O)CSc3nc4ccccc4o3)sc2C1 (stereo not drawn)	48	20	29	-1	43*	47	31*	68*
C=CCNC(=O)CN(C(=O)Cc1cccc(OC(F)(F)F)c1)c1cccc(Br)c1	/	0	/	/	4	/	/	/
CC(=O)c1ccc(N2CCN(C(=O)/C=C/c3ccc(S(=O)(=O)N4CCOCC4)cc3)CC2)cc1	0	8	-5	27	8	21	/	/
COc1ccccc1C(=O)Nc1nc2ccc(S(C)(=O)=O)cc2s1	-16	-32	-15	-39	-20	-8	/	/
Cc1ccc(-c2nc(-c3ccccn3)no2)cc1	57	75*	51	75*	72*	43	60*	78*
Cc1ccc(NC(=O)c2cc(S(=O)(=O)NCCC3=CCCCC3)ccc2F)cc1F	27	21	22	21	40*	28	2	40*
COc1ccc(-n2c(C)cc(C(=O)CCl)c2C)cc1	3	29	-3	6	14	28	/	/
O=C(O)CSCC(=O)Nc1ccc(C2CCCCC2)cc1	74*	91*	76*	38	90*	80*	83*	77*
Cc1nnc(NC(=O)CSc2nc3ccccc3o2)s1	11	2	15	-2	10	9	/	/
COc1ccc(C(=O)N(C)C(C)c2nccs2)cc1OC1CCN(C(C)=O)CC1 (stereo not drawn)	0	-27	9	/	2	25	/	/
C=C1CC2(OC1=O)c1ccccc1CCc1ccccc12	20	46	-61	2	39*	25	17*	29
Nc1ccn([C@@H]2O[C@H](C(=O)N3CCN(C(=O)N4CCCCC4)CC3)[C@@H](O)[C@H]2O)c(=O)n1	/	6	/	/	-2	/	/	/
Cc1ccc(CNC(=O)c2cc3c(C)nc4ccccc4c3o2)cc1	9	14	0	30	48*	33	3	25
Oc1cccc2cc(Nc3ccccc3)cnc12	69*	14	57	/	55*	90*	-9	46*
Cc1nc2ccccc2c2oc(C(=O)NCc3ccccn3)cc12	6	28	10	8	22	-6	/	/
Cc1nc(N2CCN(c3ccccn3)CC2)c2c(C)c(C(=O)Nc3c(F)cc(F)cc3Br)sc2n1	7	-8	-4	36	42*	-25	0	25
COC(=O)CC#C[C@H](C)[C@@H](NS(=O)(=O)c1ccc(C)cc1)C1CCCCC1	/	-2	/	/	2	/	/	/
